Most compounds without a hit are left out; they make up all but 3% or so of the library.
TRb SRC2 PPI – qHTS for Inhibitors of the Interaction of Thyroid Hormone Receptor and Steroid Receptor Coregulator 2. Potency, µM (doses to about 106 µM), inactives show top-dose activity change, negative = inhibition, hits mostly inhibitors. TRbeta-SRC2 peptide binding, fluorescence polarization; receptor liganded with 1 µM T3. AID 1469, 2008. 280,000 compounds, 0.065% hits;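 also: plate controls were bound peptide for no effect and peptide without receptor for full effect; nearly all actives have a fitted effect of over 50% in size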
Target sequence (P10828 whole entry, looked up): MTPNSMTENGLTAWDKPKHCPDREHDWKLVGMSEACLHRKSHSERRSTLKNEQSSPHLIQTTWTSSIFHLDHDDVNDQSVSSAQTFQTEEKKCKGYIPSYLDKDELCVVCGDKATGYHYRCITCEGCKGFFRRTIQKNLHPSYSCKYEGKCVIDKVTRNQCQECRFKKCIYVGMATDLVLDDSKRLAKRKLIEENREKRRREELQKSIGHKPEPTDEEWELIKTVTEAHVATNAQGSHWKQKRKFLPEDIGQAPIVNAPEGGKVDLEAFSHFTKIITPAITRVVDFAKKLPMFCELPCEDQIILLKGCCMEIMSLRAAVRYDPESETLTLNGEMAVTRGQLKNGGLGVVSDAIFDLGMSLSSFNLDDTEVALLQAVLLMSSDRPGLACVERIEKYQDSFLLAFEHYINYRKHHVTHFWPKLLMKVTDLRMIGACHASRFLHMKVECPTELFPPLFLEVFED
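Fluorescence polarization of 20 nM Texas Red SRC2 peptide (20-aa NR interaction domain) bound to 0.6 uM human TRb ligand-binding domain, with 1 uM T3, after 5 hr at ambient temperature; inhibition seen as decreased polarization.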
Tau FP inhib – qHTS for Inhibitors of Tau Fibril Formation, Fluorescence Polarization; K18 P301L tau heparin fibrillization, Alexa594 FP, 6 h; Potency, µM (series often up to 57.7 µM), without a hit: at the highest dose activity, negative = inhibition, most hits filed as inhibitors; 280,000 compounds, 0.39% hits; AID 1468, 2008; also: nearly all actives have a fitted effect of over 55% in size
Target sequence (P10636 561-689 P618L limits assumed): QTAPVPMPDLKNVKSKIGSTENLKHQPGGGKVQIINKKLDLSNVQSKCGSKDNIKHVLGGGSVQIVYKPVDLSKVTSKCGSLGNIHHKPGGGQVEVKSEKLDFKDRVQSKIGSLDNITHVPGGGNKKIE
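Quantitative HTS format: compounds meet 15 uM recombinant K18 P301L tau and Alexa 594-tau tracer in 100 mM sodium acetate pH 7; 20 uM heparin triggers fibrillization at 37 C over 6 hr; FP gives the signal.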
Tau ThT inhib – qHTS for Inhibitors of Tau Fibril Formation, Thioflavin T Binding | Microtubule-associated protein tau (Homo sapiens), P10636 | recombinant tau K18 P301L, heparin-induced fibrillization, ThT fluorescence | Potency, µM (top dose mostly 57.4 µM), inactives show at the top dose activity, negative = inhibition, usual class: inhibitors | 270,000 compounds, 2.1% hits | AID 1460, 2008; also: nearly all actives have a fitted effect of over 55% in size
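In this qHTS, human K18 P301L tau is incubated with compound and heparin for 6 hr at 37 C, and Thioflavin T fluorescence then reports fibril load.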
Tau fluor cs – Counterscreen qHTS for Inhibitors of Tau Fibril Formation, Fluorescence Polarization | Potency, µM (doses to about 57.7 µM), without a hit: top-dose activity change, negative = decrease | 280,000 compounds, 0.93% hits | tau K18 P301L Alexa594 fluorescence, heparin fibrillization | AID 1463, 2008; also: nearly all actives have a fitted effect of over 55% in size
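Human tau K18 P301L (15 uM unlabeled, 0.24 uM Alexa 594-labeled) in 100 mM sodium acetate pH 7 with 20 uM heparin, 6 hr at 37 C. ThT 30 uM added, 1 hr ambient; Alexa 594 FP and total fluorescence read at 555/632 nm.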
TexasRed fluor – Total Fluorescence Counterscreen for Inhibitors of the Interaction of Thyroid Hormone Receptor and Steroid Receptor Coregulator 2. TRb/SRC2 Texas Red total fluorescence interference. Potency, µM (series often up to 106 µM), for inactives: top-dose fluorescence change, negative = quenching. 280,000 compounds, 0.29% hits. AID 1479, 2009; active = well fitted curve in either direction with a large enough effect; inconclusive = small, poorly fitted or top-dose-only effect
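Human TRβ ligand-binding domain (0.6 uM) and Texas Red SRC2 peptide (20 nM) in Tris buffer with 1 uM T3 and 5% DMSO were incubated with pinned compound for 5 hr at ambient temperature. Total fluorescence was computed as S + 2P (555/632 nm).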
* = called active by the depositor; ? = inconclusive; · = no result given; [ ] = dose if it differs, or a comment. Unless noted, calls follow the shape of the dose curve; as a rule, active = well fitted curve in the direction sought with a large enough effect; inconclusive = small, poorly fitted or top-dose-only effect, or another doubt; inactive = no such curve, though single readings can be large; an effect the other way counts as inactive or inconclusive. Unless noted, % is scaled to controls: 0 for no effect and ±100 for the full control effect; potency is read from the fitted curve at half-maximal effect.

SMILES	TRb SRC2 PPI	Tau FP inhib	Tau ThT inhib	Tau fluor cs	TexasRed fluor
CCCCc1nn2c(=O)cc(COC(=O)COc3ccc(C)cc3)nc2s1	-6%	-1%	-13%	-6%	-5%
N#C/C(=C\C1=C(N2CCOCC2)C(=C/c2cccc([N+](=O)[O-])c2)/CC1)C(=O)Nc1ccccc1F	2%	?	2.2µM*	8%	2%
CN1CCc2c(sc(/N=C/c3cccs3)c2C(N)=O)C1	-26%	?	14µM*	-12%	26%
S=C(NCCC(c1ccccc1)c1ccccc1)Nc1cccc(Cl)c1	-15%	14µM*	18%	7.1µM*[quencher]	-1%
O=c1/c(=C\c2cc([N+](=O)[O-])cc([N+](=O)[O-])c2O)sc2nc3ccccc3n12	16%	?	5µM*	?	45µM*[quencher]
O=C(NCCn1cc(SCc2ccc(F)cc2)c2ccccc21)c1cccs1	5%	-5%	?	7.9µM*[quencher]	-20%
COc1cccc(NC(=O)Nc2nnc(CC(=O)Nc3ccccc3)s2)c1	7%	13µM*	-3%	?	-1%
CCCCn1c(NC(=O)c2ccc(Br)o2)c(S(=O)(=O)c2ccccc2)c2nc3ccccc3nc21	?	?	18µM*	-27%	1%
CCOc1ccc(NC(=O)C2CCN(C(=O)N3CC(C)Oc4ccc(Cl)cc43)CC2)cc1 (stereo unspecified)	-16%	-11%	?	?	100µM*[quencher]
O=C(N/N=C/c1cn(CCOc2ccccc2)c2ccccc12)c1ccncc1	8%	3%	?	14µM*[quencher]	-6%
CCOc1cc(C#N)c(NC(=O)c2cccc(S(=O)(=O)N3CCOCC3)c2)cc1OCC	?	-1%	4%	-8%	-80%[53 µM]
Cc1ccc(NC(=O)Cn2c(SCc3cccc(F)c3)nc3ccncc32)c(C)c1	7%	-11%	-9%	-9%	0%
C=C(C)COc1ccc(-c2[nH]ncc2Oc2ccc(OC)cc2)c(O)c1	0%	?	?	7.9µM*[quencher]	-2%
Cc1[nH]c(=O)c(C#N)c2c1COC(C)(C)C2	1%	-6%	-9%	-6%	-4%
Cc1cc(C)c(NC(=O)C2CCN(C(=O)N3CC(C)Oc4ccc(Cl)cc43)CC2)c(C)c1 (stereo unspecified)	-3%	1%	-17%	-4%	-17%
Cc1ccccc1NC(=O)c1c(NC(=O)C(F)(F)F)sc2c1CCCCC2	-12%	?	?	?	2%
Cc1onc(-c2ccccc2Cl)c1C(=O)Nc1sc2c(c1C#N)CCC2	-10%	?	28µM*	?	-3%
CCC(C)NC(=O)C1CCN(S(=O)(=O)c2ccc3c(ccn3CC)c2)CC1 (stereo unspecified)	-9%	-2%	8%	-1%	-5%
CC(C)CCNC(=O)c1ccc2c(c1)NC(=O)C(C(C)C)N2 (stereo unspecified)	2%	-4%	-2%	-14%	?
CCCCCC(=O)c1cc(CC(C(=O)OC)C(=O)OC)cc2cc(OC)c(OC)cc12	6%[11.2 µM]	-5%[11.6 µM]	-18%[11.5 µM]	-24%[11.6 µM]	-3%[11.2 µM]
CC(=O)OCOC(=O)CN(CC(=O)OCOC(C)=O)c1ccccc1OCCOc1ccccc1N(CC(=O)OCOC(C)=O)CC(=O)OCOC(C)=O	-7%	0%	-16%	-5%	0%
COCCCNC(=O)C1CCN(c2nc3ccc(C)cc3[nH]2)CC1	-3%	-2%	0%	-2%	-1%
Oc1cc2c(cc1O)[C@@H]1c3ccc(O)c(O)c3OC[C@]1(O)C2	3%	?	14µM*	?	-2%
COc1cc(/C=N/Nc2nc(-c3ccc(S(=O)(=O)N(C)C)cc3)cs2)ccc1O	-5%	3%	10µM*	13µM*[quencher]	-2%
COc1ccccc1OCCn1cc(/C=N/NC(N)=S)c2ccccc21	-4%	?	?	?	-4%
SMILES	TRb SRC2 PPI	Tau FP inhib	Tau ThT inhib	Tau fluor cs	TexasRed fluor
O=C(/C=C/c1ccc(O)c(O)c1)c1ccc(O)cc1O	6%	·	·	·	-11%
CCc1ccccc1OCC(=O)Nc1ccc(S(=O)(=O)Nc2nc(C)cc(C)n2)cc1	4%	-2%	-5%	-8%	-22%
COc1ccc(NC(=O)C2CCN(S(=O)(=O)c3ccc4[nH]c5c(c4c3)CCCCC5)CC2)cc1	2%	-2%	2%	-28%	-1%
CSc1ccc(CC2C(=O)Nc3ccccc32)cc1 (stereo unspecified)	2%	3%	?	-21%	-4%
Cc1ccc(O)c(NC2=C(Cl)C(=O)N(Cc3ccccc3)C2=O)c1	-4%	?	13µM*	?	-3%
Oc1ccccc1/C=N/Nc1cccc2cccnc12	3%	15%	?	13µM*[quencher]	-3%
COC(=O)c1ccc(-c2noc(CN(C)CCC3CCCCO3)n2)cc1 (stereo unspecified)	-3%	-82%	11µM*	-45%	-2%
CC(C)c1ccc(OCC(=O)NCCS(=O)(=O)N2CCN(c3ccc(F)cc3)CC2)cc1	-2%	-8%	5%	0%	-3%
COC(=O)CC1(c2cccc3ccccc23)C(=O)c2ccccc2C1=O	8%	-5%	16µM*	?	-5%
Nc1ccc(N2CCCCCC2)cc1	45µM*	14µM*	7.1µM*	?	25%
CCc1ccccc1NC(=O)Nc1cc(C(=O)NCc2ccccc2OC)ccc1N1CCCC1	0%	10%	2%	-12%	0%
Oc1ccc(N=Nc2ccc3c(c2)OCCO3)c2cccnc12	-3%	?	2µM*	?	-7%
CC(C)OB(OC(C)C)OC(C)C	3%[201 µM]	·	·	·	-4%[201 µM]
CC(C)(C)c1cc(C(c2cccnc2)N2CCN(CCO)CC2)cc(C(C)(C)C)c1O (stereo unspecified)	-5%	?	20µM*	-22%	4%
COc1ccc(/C=N/Nc2ncc(-c3ccccc3)cn2)c(OC)c1	1%	-4%	?	-19%	-4%
Cc1ccc(Nc2ccc(N3CCN(C(=O)c4ccc([N+](=O)[O-])cc4)CC3)nn2)cc1	-3%	6%	?	?	-2%
CC(=O)OCCCNc1cc(Sc2ccc(C)cc2)c2nonc2c1[N+](=O)[O-]	-4%	-8%	?	?	4%
Nc1c(C(=O)Nc2ccc(Br)cc2)sc2nc(-c3ccncc3)ccc12	-4%	3%	?	?	1%
COc1ccc(C(=O)Oc2ccc(C(c3c(C)[nH][nH]c3=O)c3c(C)[nH][nH]c3=O)cc2OC)cc1	2%	-1%	-19%	-4%	-2%
Oc1[nH]c(=S)sc1C=C1N=c2ccccc2=N1	4%	-1%	14µM*	-29%	-11%

High-throughput results: PubChem BioAssay, National Center for Advancing Translational Sciences (NCATS)
